# Assay outcomes from PubChem BioAssay.
# In the library only some 11% were active in any assay of this set; here they are far more common.
# PNC inhibitor: perinucleolar compartment assembly inhibition; AID 2417; 3.1% of 140,000 active; PC3M PTB-GFP, PNC prevalence imaging, 16 h; hits give low values; activity change (PNC), negative = inhibition, % at 10 µM;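 active = readout at or below -70, meaning at least 70% loss of cells showing the perinucleolar compartment, a nuclear body marking cancer cells; inconclusive = readout between -30 and a set limit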;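 note: plate controls were DMSO wells for no effect and camptothecin positive control wells for full effect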
#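 PC3M cells stably expressing PTB-GFP, 750–1000 cells/well, treated 16 h at 37 °C with compound (23 nl of library stock), in duplicate. After paraformaldehyde fixation and Hoechst stain, imaged at 20x; PNC prevalence scored by image analysis.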
# CBFb-RUNX1 inh: inhibitors of human CBF-beta and RUNX1 interaction; AID 1477; Potency, µM (doses to about 59.8 µM), without a hit: at the top dose activity, negative = inhibition, usual class: inhibitors; 230,000 tested, under 10 active; AlphaScreen CBFb-His/RUNX1-biotin binding, biochemical; Q01196+Q13951; note: % of control where 0% means no effect
# Target sequence (Q01196 whole entry, looked up): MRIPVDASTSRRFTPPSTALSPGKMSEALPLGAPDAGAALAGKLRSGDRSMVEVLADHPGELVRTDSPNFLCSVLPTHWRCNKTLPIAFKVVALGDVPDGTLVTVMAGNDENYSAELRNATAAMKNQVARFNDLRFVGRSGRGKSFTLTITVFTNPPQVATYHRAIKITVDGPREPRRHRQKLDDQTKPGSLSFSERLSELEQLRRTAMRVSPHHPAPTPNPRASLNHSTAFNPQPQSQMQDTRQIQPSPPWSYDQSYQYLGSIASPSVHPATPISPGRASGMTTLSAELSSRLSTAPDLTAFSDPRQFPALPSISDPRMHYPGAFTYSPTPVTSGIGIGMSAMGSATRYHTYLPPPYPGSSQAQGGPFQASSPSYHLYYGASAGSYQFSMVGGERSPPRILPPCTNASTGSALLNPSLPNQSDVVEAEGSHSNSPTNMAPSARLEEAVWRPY
# Target sequence (Q13951 whole entry, looked up): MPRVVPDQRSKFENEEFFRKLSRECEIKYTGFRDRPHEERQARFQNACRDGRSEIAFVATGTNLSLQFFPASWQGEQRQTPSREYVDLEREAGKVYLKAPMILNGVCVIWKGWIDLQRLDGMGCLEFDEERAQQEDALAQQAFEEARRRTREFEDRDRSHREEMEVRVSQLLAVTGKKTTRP
#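 Bead-based AlphaScreen assay; binding partners His-tagged CBF-beta and biotinylated RUNX1 at 30 nM each. Compound exposure 15 min after a 20-min protein preincubation; bead step 90 min; all steps at room temperature.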
# HTT aggregate: mutant huntingtin aggregation inhibition; PC12 HttQ103-GFP aggregates, Acumen cytometry, 40 h; Potency, µM (series often up to 46.1 µM), for the others: top-dose activity change, negative = inhibition, usual class: inhibitors; 1.1% of 220,000 active; AID 1688; note: potency is the fitted concentration of half-maximal effect; % is set by controls: 0 for no effect and ±100 for the full control effect; nearly all actives have a fitted effect of over 60% in size
#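 PC12/HTTQ103-GFP, ecdysone-inducible; teb 100 nM; cpd qHTS titration; GFP aggregates read on laser cytometer, Ex 488/Em 500-530 nm.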
# HPGD block: inhibitors of human 15-hydroxyprostaglandin dehydrogenase (HPGD). P15428. purified HPGD, NADH fluorescence kinetic, PGE2 substrate. Potency, µM, for the others: top-dose activity change, negative = inhibition, most hits filed as inhibitors. 4.3% of 150,000 active. AID 894; active = well fitted inhibition curve with a large enough effect, not every such curve was filed as active; inconclusive = small, poorly fitted or top-dose-only effect, or another doubt; inactive = no such curve, though single readings can be large or run the other way; note: potency is the fitted concentration of half-maximal effect; % is set by controls: 0 for no effect and ±100 for the full control effect
#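 NADH formation kinetics: reaction with 30 uM PGE2 and 1 mM NAD+ (final), 20 nM enzyme, Tris-HCl pH 8 with Tween 20, after 15 min compound preincubation at room temperature. Fluorescence change, last versus first of five reads.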
# HTT cytoprotect: protects HTT-Q103 PC12 cells, measured by ATP | PC12 HTT-Q103 induced, cytoprotection, ATP luminescence, 40 h | Potency, µM (top dose mostly 56.4 µM), for the others: cytoprotection (ATP increase), usual class: activators | 0.14% of 230,000 active; note: potency is the fitted concentration of half-maximal effect; % of control where 0% means no effect; nearly all actives have a fitted effect of over 45% in size
#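 Cells were plated at 1500 per well in phenol red-free DMEM with 5% equine and 5% calf serum. Tebufenozide (100 nM final) and compounds were added, then ATPlite reagent, and luminescence was read.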
# ALDH1A1 inh: blocks purified human ALDH1A1 activity; Potency, µM (series often up to 75.3 µM), for inactives: at the highest dose activity, negative = inhibition, most hits filed as inhibitors; Purified ALDH1A1, NADH fluorescence, propionaldehyde substrate; 7.3% of 220,000 active; P00352; active = well fitted inhibition curve with a large enough effect, not every such curve was filed as active; inconclusive = small, poorly fitted or top-dose-only effect, or another doubt; inactive = no such curve, though single readings can be large or run the other way;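 note: potency is the fitted concentration of half-maximal effect; plate controls were no enzyme wells and a reference inhibitor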
# An asterisk follows results filed as active; ? = inconclusive; . = not tested or not shown; [ ] = remark or other dose. Unless noted, calls come from the whole dose curve; as a rule, active = well fitted curve in the direction sought with a large enough effect; inconclusive = small, poorly fitted or top-dose-only effect, or another doubt; inactive = no such curve, though single readings can be large; an effect the other way counts as inactive or inconclusive.
SMILES,PNC inhibitor,CBFb-RUNX1 inh,HTT aggregate,HPGD block,HTT cytoprotect,ALDH1A1 inh
CCOC(=O)c1c(C)c(C(=O)Nc2ccc3c(c2)OCCO3)c(C)n1C,33,-9%,1%,-9%,13%[10 µM],-5%
Cn1c(Cn2nnc3ccccc32)nnc1SCC(=O)N1CCc2ccccc21,?,10%,-9%,-9%,10%[10 µM],28µM*
CC(=O)N(CC(O)CN(C(C)=O)c1c(I)c(C(=O)NC[C@@H](O)CO)c(I)c(C(=O)NC[C@@H](O)CO)c1I)c1c(I)c(C(=O)NC[C@@H](O)CO)c(I)c(C(=O)NC[C@@H](O)CO)c1I,.,-7%[21.7 µM],-9%[20.6 µM],2%,3%[40.3 µM],-7%[20.9 µM]
CC(=O)C1=C(C)NC(SCc2ccc(C#N)cc2)=C(C#N)C1c1ccco1 (configuration not stated),?,3%,16%,-5%,.,22µM*
NS(=O)(=O)c1ccc(NC(=O)CCc2ccccc2)cc1,-10,0%,28%,-4%,18%,5%
COC(=O)c1cccc(NC(=S)NCCC2=CCCCC2)c1,40,-2%,4%,?,-6%,28µM*
O=C1Nc2ccccc2N=C(c2ccccc2)C1N1CCOCC1 (configuration not stated),?,3%,1%,-11%,-10%[10 µM],22µM*
Nn1c(COc2ccccc2)nc2ccccc2c1=O,-89*,11%,-24%,-12%,-29%[0.074 µM],1%
CN(CC(=O)N1CCCCC1)S(=O)(=O)c1cccc2cccnc12,13,12%,-8%,16µM*,-6%[10 µM],?
COC(=O)c1cc2c(cc1Cl)N1CCCCCC1=NS2(=O)=O,.,3%,-1%[9.22 µM],.,33%[10 µM],.
O=C(CC1CCCCC1)NC1CCCC1,36,5%,0%,18µM*,-14%[0.074 µM],10%
CC(C)CCn1cnc2c1c(=O)n(C)c(=O)n2C,-20,14%,-23%,-11%,-10%[0.074 µM],-3%
CCCCSc1nnc(CSc2nc3nc(C)cc(C)n3n2)o1,-6,0%,-6%,25µM*,-19%,-7%
COCCCNC(=O)C(=O)N/N=C/c1cc2c(cc1Br)OCO2,.,6%,-8%[9.22 µM],.,-25%,0%
COc1ccc2[nH]cc(CCn3ccc(O)c(C/C=C/c4ccccc4)c3=O)c2c1,.,-11%,?,.,-53%,14µM*
COC(=O)[C@@]1(Cc2ccc(OC)cc2)[C@H]2c3cc(C(=O)N(C)C)n(CCN4CNCC4=O)c3C[C@H]2CN1C(=O)c1ccccc1,.,-15%,.,-16%,8%,-9%
CC(=O)c1c(C)n(-c2ccccc2)c2ccc(O)cc12,6,2%,10µM*,5µM*,26%,-3%
Clc1ccc(-c2ccc(C=Nc3ccc(N4CCOCC4)cc3)o2)cc1,?,-13%,0%,-8%,14%[10 µM],3.5µM*
COc1ccccc1-c1cncnc1NCc1ccccc1,.,.,.,.,10%,-4%
COCCn1nnnc1CN(Cc1cccnc1)Cc1cc2cc(OC)ccc2[nH]c1=O,?,-2%,-3%,?,-14%,?
COc1cc(-c2nnc(SCc3c(F)cccc3Cl)o2)cc(OC)c1OC,?,?,?,?,1%,4.5µM*
NC(=O)c1ccc(C[C@H](C(=O)O)N2C(=O)c3ccc(C(=O)O)cc3C2=O)cc1,.,8%,.,.,.,.
NC(=O)c1sc2nnc(-c3ccccc3)c(-c3ccccc3)c2c1N,.,8%,-5%[9.22 µM],.,-2%[10 µM],.
CCOC(=O)OCC1OC(C#Cc2ccccc2)C=CC1OC(=O)OCC (configuration not stated),.,0%[13.1 µM],.,.,?,3.5µM*
Cc1nc(SCC(=O)Nc2nc3ccccc3s2)c(C#N)c(C)c1C,16,10%,3%,28µM*,-76%[10 µM],?
